Laboratory results published in PubChem BioAssay (NCI).
About 83,000 compounds went through this panel and 20% of them were active in at least one assay; those are over-represented in the sample as a whole.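 How to read the values: 0–100, growth inhibition (40 = 60% inhibited); 0, no net growth; -100 to 0, cell death (-40 = 40% of starting cells died; -100 = all dead).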 Unmarked numbers belong to inactive results. Active and inactive are the calls of the source. Rule for the calls: active = growth percent below 10; inactive = the rest.

test system: OVCAR-5 ovarian; experiment: NCI-60 one-dose screen, 48 h (100 = growth as untreated, 0 = no growth, -100 = all killed); conditions: 10 µM unless noted

In order of rising growth:
1. Cc1[nH]n(-c2cccc(Cl)c2)c(=O)c1/C=C1\C=c2ccccc2=CC1=O  16.9%
2. CNCCCNc1nc2ccccc2c2c(=O)c3cc(Cl)ccc3sc12  47.1%
3. O=S(=O)(Nc1ccc2ccccc2c1)c1ccc(-c2cnc(C3CC3)o2)cc1  48%
4. Cn1cc(-c2nonc2-c2c[nH]c3ccccc23)c2cc(Br)ccc21  49%
5. COc1ccc(-c2cc(C(=O)N3N=C(c4ccc(N)cc4)CC3c3ccc(Cl)cc3)c3ccccc3n2)cc1 (stereo not given)  51.6%
6. COc1cc2c3c(c4c5ccccc5[nH]c4c2c(OC)c1OC)C(=O)N(CCN1CCCCC1)C3=O  52.4%
7. CCCc1cc(=O)oc2c(C(=O)CC(C)C)c(O)c(CC=C(C)C)c(O)c12  53.8%
8. CS(=O)(=O)Nc1cc(-c2ccc3ncnc(Nc4ccc5c(cnn5Cc5ccncc5)c4)c3c2)cnc1Cl  59%
9. CC(O)CNC(Cc1ccccc1)c1ccc2c(c1)OCO2 (stereo not given)  59.6%
10. COc1ccc(C2[C@@H](Cl)C(=O)N2c2cc(OC)c(OC)c(OC)c2)cc1Cl (stereo not given in full)  64.4%
11. C=C1C(=O)O[C@H]2[C@H]1CC/C(COC(=O)NCc1ccc(Cn3c(=O)sn(-c4ccccc4)c3=O)cc1)=C\CC[C@@]1(C)O[C@@H]21  68.3%
12. C/C(Cc1ccc(Cl)cc1)=C(\c1ccc(OCCN2CCCCCC2)cc1)c1ccc(OC(=O)c2ccccc2)cc1  68.7%
13. Cc1cc(NCCCNc2ccnc3cc(Cl)ccc23)nc(Nc2ccc(C(=O)N3CCCCC3)cc2)n1  71.6%
14. C/C(=N\Nc1ccccc1)c1ccc(NC2=CC(=O)c3ccccc3C2=O)cc1  72.5%
15. CSc1ccc2c3c(n(CCCn4ccnc4)c(=O)c2c1)-c1ccccc1C3=O  76.5%
16. CCOC(=O)C1=C(CCl)N(C)C(=O)NC1c1ccc2c(c1)OCO2 (stereo not given)  76.9%
17. O=C(Cc1ccc(/C=C/C(=O)c2ncc[nH]2)cc1)Nc1cc(F)c(F)c(F)c1  80.7%
18. COc1cc(/C=C/c2cn[nH]c2-c2ccc(C)cc2)cc(OC)c1OC  85%
19. Clc1cccc(C2Cc3cnccc3-c3[nH]c4ccncc4c32)c1 (stereo not given)  86.4%
20. CC/C(=C(/c1ccc(O)cc1)c1ccc(OCCN2CCCCC2)cc1)c1ccc(OC)cc1  90.9%
21. CCN(CC)CCn1c2ccc(OC)cc2c2sc3cc(O)ccc3c(=O)c21  91%
22. O=C(/C=C/c1ccccc1)c1ccc(-n2cc(CN3CCN(c4cc5c(cc4F)c(=O)c(C(=O)O)cn5C4CC4)CC3)nn2)cc1  92.2%
23. O=c1oc2ccccc2cc1-c1nn(-c2ccccc2)cc1-c1nn[nH]n1  93.2%
24. C=C1C(=O)O[C@H]2[C@H]1CC/C(COC(=O)NCc1ccc(Cn3c(=O)sn(-c4ccc(I)cc4)c3=O)cc1)=C\CC[C@@]1(C)O[C@@H]21  96.5%
25. Nc1ncccc1O  98.7%
26. c1ccc2cc(Cn3cc(CSc4nc5ccccc5s4)nn3)ccc2c1  99.7%
27. CN(C)CCC(=O)C1CC1  100%
28. S=c1ccnc[nH]1  101%
29. C=CN(C(=O)N1CCN(c2cc3c(cc2F)c(=O)c(C(=O)O)cn3C2CC2)CC1)c1nc(-c2ccccc2)cs1  102%
30. O=C(Nc1cccnc1Nc1ccccc1)c1cn(Cc2cccc(Oc3ccccc3)c2)nn1  103%
31. O=C(O)c1cn(C2CC2)c2cc(N3CCN(C(=O)N4CCOCC4)CC3)c(F)cc2c1=O  104%
32. CC1(C)CC[C@]2(CO)CC[C@]3(C)[C@](O)([C@H](O)C[C@@H]4[C@@]5(C)CCCNC(C)(C)[C@@H]5CC[C@]43C)[C@@H]2C1  106%
33. O=C(NCCN1CCOCC1)OCc1ccc2c(Cl)cc(Cl)c(O)c2n1  106%
34. CN1CCOCCN(C)Cc2ccc3ccc(cc3c2)CN(C)CCOCCN(C)Cc2ccc3ccc(cc3c2)C1  134%
35. COC(=O)/C(CCC=C(C)C)=C1\[C@@H](OC(C)=O)C[C@@]2(C)[C@H]1C/C(=N/O)[C@H]1[C@@]3(C)CC/C(=N\O)[C@@H](C)[C@@H]3CC[C@@]12C  135%

For `COc1ccc2cc(C(=O)N3CCC([C@@H](C)C(=O)NCc4ccc5c(c4)OCO5)CC3)[nH]c2c1`, the growth was 73.1% [50 µM].

For `COc1ccc(Nc2ncc(I)c(NCCCNC(=O)C3CCC3)n2)cc1`, the growth was 3.96% (active).
`O=C(NCCCCCCNC(=O)OCc1ccc2c(Cl)cc(Cl)c(O)c2n1)OCc1ccc2c(Cl)cc(Cl)c(O)c2n1` was tested, and the growth was -89.6% (active).
For `OC1(c2ccccc2)c2ccccc2N(c2ccccc2)c2ccc(Cl)cc21` (stereo not given), the growth was -72.3% (active).
`O=c1c2ccccc2n(C[C@H]2CO2)c2ccccc12` was tested, and the growth was -12.7% (active).
